Assay results as given in the supplement of paper PMC11417369.
± gives the standard deviation of the averaged measurements. Whole data set: some 25,000 sequences, median “ln(normalized median fluorescence intensity)” near 8.6, cut for the highest 2% near 10. This excerpt belongs to a sample that is enriched for the highest values.

Test system: PfAP2-EXP AP2 domain (GST-tagged)
Assay: gcPBM binding intensity (ln(normalized median fluorescence intensity)); higher = stronger DNA binding
In short: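 An Agilent 4 × 180k array carrying primer-extended double-stranded 36-bp intergenic genomic probes and negative controls received GST-tagged P. falciparum DNA-binding domains expressed in E. coli, about 25 μg on average, for 1 h. The binding buffer contained 1× PBS, 1% milk, 0.2 mg/ml BSA, 0.5% salmon testes DNA and 0.03% Triton X-100. Binding intensity is the top Masliner-normalised natural-log median intensity across replicate spots of either probe orientation, read after Alexa488 anti-GST antibody staining and a 488 nm scan.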

| Sequence | gcPBM binding intensity (ln) |
| --- | --- |
| TAATTTTTTAAACACACACACATATATATATATATA [CACACA_site4230] | 10.2 ± 0.3 |
| CTTTTAAATTATTTTTGTACATAATTATATATATAT [XGTACX_site4128] | 9.4 ± 0.32 |
| CATATTTGTTGACACACACACATATTTATATAAATA [CACACA_site7648] | 8.74 ± 0.4 |
| TTTATACTTTCAAAATGTACATATATATATATATAT [XGTACX_site6241] | 10.2 ± 0.24 |
| TTATATAAATATAAGGTGCTGGGGTTTATTACATAT [GTGCAC_site9909] | 9.03 ± 0.54 |
| TAATAAAAAAAGTGCACACACATAATATATATATAT [CACACA_site3340] | 9.74 ± 0.28 |
| CGAAATCATATGTACACACACATATATATATATATA [CACACA_site2151] | 10.2 ± 0.62 |
| CATACCTTTTAATGTACACACATTTCTTTTTTGTTA [CACACA_site892] | 8.88 ± 0.28 |
| AAAAAAAAAAAAAGGTGTACATAAGTAAATTCATAT [XGTACX_site4206] | 8.7 ± 0.54 |
| TTATTATATTAAAATTGTACTTGCTTTCAATATGAT [XGTACX_site5305] | 8.23 ± 0.35 |
| TTTTAAATAATTCGTAATTATAATTATGGAAAAAAG [CACACA_negctrl_site152] | 8.43 ± 0.48 |
| CACAAGAAAGTTCACACACACACATATATATATATA [CACACA_site6009] | 10.2 ± 0.18 |
| TATATACTCAAACACACACACACATACACAGACATA [CACACA_site5025] | 8.77 ± 0.57 |
| TGGGTCTCTAACTGGTGTACTATTTACATATTATAC [XGTACX_site8593] | 8.75 ± 0.37 |
| TTCAAAAGATATATCGTGCACATATATATGATGAAA | 9.35 ± 0.62 |
| ATAAAAAAAAGACACACACACATATATATATATATA [CACACA_site3073] | 10 ± 0.33 |
| AATAAACATAAATAAAAATTATAAAATATATATATG [CACACA_negctrl_site1709] | 8.38 ± 0.32 |
| ATATATTATATAATATGTACATAATAAAATTTAAAT [XGTACX_site1900] | 8.72 ± 0.27 |
| AAATTATTAAAAAAAAGTACATATATATATATATAT [XGTACX_site8313] | 10.4 ± 0.25 |
| ACAATAAAATATGGCACACATATATATATATATTTA [CACACA_site3] | 8.43 ± 0.34 |
| AATATAATATAATGCACACATAAAACAAAAAAAAAA [CACACA_site3012] | 8.82 ± 0.47 |
| ATGCAAATGTGCATCACACACACTAATGGGTATGTA [CACACA_site2893] | 8.39 ± 0.38 |
| AAAATGATGTTAATTACACACATCATCTCATAAACA [CACACA_site3017] | 8.28 ± 0.4 |

| Sequence | gcPBM binding intensity (ln) |
| --- | --- |
| AAAAAAAAAAAAAAAGTGCACTGAAAATATATTGAA [GTGCAC_site9395] | 9.04 ± 0.2 |
| ATATATATATATATATGTACATATGTATGTGTTTGT [XGTACX_site397] | 9.93 ± 0.42 |
| TTGGCATACAGACACACACACACACCCCCACATATA [CACACA_site590] | 9.43 ± 0.61 |
| ACAAATAAGTTTTATACACACATATAAGTAAATACA [CACACA_site4157] | 8.57 ± 0.29 |
| TTTTAATTTAAAAATTAATTTATATATATATATATA [TGCATGCA_negctrl_site447] | 10.3 ± 1 |
| TATATATATATATATACACACTTGTGCAGAATATTA [CACACA_site5257] | 10 ± 0.55 |
| TATTATATTCTGCTTACACACATATATATATATATA [CACACA_site3060] | 10.3 ± 0.38 |
| TCTTTATTATTCGCCACACACATATAAATATAAATA [CACACA_site7441] | 8.88 ± 0.38 |
| ATGGGACATATATATACACACATATATATATATATA [CACACA_site1202] | 10 ± 0.21 |
| AAAATTAAAAATTACTGTACGTATTAGAGAATAAAT [XGTACX_site2567] | 8.53 ± 0.32 |
| ATTCATTTTTTGGGGGGTACACCCTTTTAAACATTT [XGTACX_site4797] | 10.3 ± 0.48 |
| AATAAAAATAAAAGCACACATAAATATATATATATT [CACACA_site1441] | 8.66 ± 0.39 |
| TGATAATTTCATTTTGCATGTGACAATACAAGATGT [TGCATGCA_site203] | 8.59 ± 0.18 |
| TATATATATATATAATGTACATAATAATAATACATC [XGTACX_site5587] | 9.84 ± 0.26 |
| ACATATTAATTATTATGACATACATATCAGTTATTA [TGCATGCA_negctrl_site126] | 8.38 ± 0.27 |
| TTATATATTTATAAATGTACATATAATTTTTTTATA [XGTACX_site4696] | 8.3 ± 0.32 |
| AAAAATGGTGTTAACACACACATATAAATAAATATA [CACACA_site6412] | 8.44 ± 0.35 |
| ATATATATATATATATGTACGTATTCATAAACAACA [XGTACX_site4282] | 10.2 ± 0.6 |
| AAAAAAAAATGAAAAGAAAAAAAAAGAAAAAAGGGA [CACACA_negctrl_site287] | 8.61 ± 0.67 |
| TAAGTTTTGTTTTTTTGTACTCATTCATACTATCAT [XGTACX_site3638] | 8.87 ± 0.49 |
| TGGGAAAAAATATATGCACACCCCCCAAAAAAAAAA [CACACA_site8696] | 11.1 ± 0.35 |
| ATAAATTTTTTTTTTTTTTTTTTTTTTTTTTTTTTT [CACACA_negctrl_site508] | 9.19 ± 0.057 |
| TTCATTATTATTAACATACACACGTGTTATATACAC [CACACA_site4112] | 8.66 ± 0.41 |

| Sequence | gcPBM binding intensity (ln) |
| --- | --- |
| AAAAATTTTATATTCACACACATATTTATATTTATA [CACACA_site6439] | 8.25 ± 0.27 |
| TATAAAATATAATTAGCACACATATATAAAATATAT [CACACA_site9355] | 8.21 ± 0.34 |
| AGGATATGCAGACACACACACATATAGATTTATATA [CACACA_site7100] | 8.41 ± 0.48 |
| AATTTATATGTTTTGTGTACACAATTTATTAAATTA [XGTACX_site6448] | 9.03 ± 0.29 |
| CCTAATTTTATTAGGGTGCATTTTTAGTTAAATATA | 8.48 ± 0.27 |
| TAATTTAAAATATATAGTACACACGTGAACACAAAT [XGTACX_site792] | 8.89 ± 0.45 |
| CATACACCCATACATACACACATACATATATATATA [CACACA_site8591] | 9.895 ± 0.064 |
| TATATTTCAGGGGGGAGTACAAATTTTTTTATATAA [XGTACX_site1600] | 10.9 ± 0.38 |
| ATATATATATAGTGCACACATATAAAATATATATAA [CACACA_site2745] | 9.9 ± 0.071 |
| AAATTATTATGAAATGGAAAATGCATAAATTGTTTT [XGTACX_negctrl_site206] | 8.63 ± 0.48 |
| TATTTTGTATTCATTTGTCACATATAATAGATAGGA [TGCATGCA_negctrl_site9] | 8.69 ± 0.32 |
| AAAAAAGAAAAAAAGTGTACAATATTTATTACATAT [XGTACX_site2277] | 8.08 ± 0.028 |
| GTATGTTTAATTTTAGTGCAATTATAAATATTTTAA [GTGCAC_site9531] | 8.62 ± 0.18 |
| TTTTTTTTGTATTAATGTACATATAACTTTTTTTTT [XGTACX_site7903] | 8.48 ± 0.47 |
| AGCAAAAATTAAATAAATAAATATATATATATATAT [TGCATGCA_negctrl_site449] | 10.2 ± 0.63 |
| CATAAAATATAAAACACACACACATATATATATATA [CACACA_site223] | 10.2 ± 0.44 |
| TATATATATATATATACACACATACATATATATATT [CACACA_site8185] | 10.1 ± 0.4 |
| GTGTGTTGTATATACTGTACATACTTTATATATAGT [XGTACX_site1876] | 8.63 |
| ATAAAAAATTTAAGTATTTTTTACAAACCTATAAAT [GTGCAC_negctrl_site51] | 8.18 ± 0.38 |
| TTGCCTTAAAAAGGAACACACATGCTTTTTTTAGTT [CACACA_site938] | 8.37 ± 0.45 |
| TCTTTATTATTCGCCACACACATATATATATATATA [CACACA_site3077] | 10.2 ± 0.43 |
| TTTTTGTTATTATGTGTGCACATATATATATATATA | 10.3 ± 0.4 |
| AAAATAATGTATATATGTACATATAAATATATATAT [XGTACX_site8081] | 9.32 |

| Sequence | gcPBM binding intensity (ln) |
| --- | --- |
| CATATGTATTTATTCACACATATATATATATATATA [CACACA_site4207] | 10.2 ± 0.4 |
| CTTTAAGTTATATGAAGTACAATTTAAAAAAATGAA [XGTACX_site358] | 8.41 ± 0.38 |
| TATTATTTTTTTATTCTATTAAAAAGAAAAAAATGA [CACACA_negctrl_site407] | 7.95 ± 0.47 |
| TATATATATATATAAGTGCATATAAAAATCGTTCGT | 10.3 ± 0.18 |
| TGCATATACGCAAGCACACATATATATATATATATA [CACACA_site1069] | 10.2 ± 0.51 |
| TACATATACATATACACACACACACCCAAATAAATA [CACACA_site1344] | 8.86 ± 0.51 |
| AATAAATATAAATACACACCCATATATATATATATA [CACACA_site5436] | 10.2 ± 0.35 |
| TTGTATAAAATATGTAGTACAATAATATAACATTTT [XGTACX_site8607] | 8.55 ± 0.2 |
| GTACATACATAAAACACACACATATATATATATATA [CACACA_site1826] | 10.2 ± 0.75 |
| TTTAAGCGTTCACTGCTGCACTTTTATGTTGTGACC | 8.71 ± 0.51 |
| AATATTTTATTTTTTCTCATTAAAAATTTTTTTTTT [CACACA_negctrl_site364] | 8.46 ± 0.45 |
| TAATTAAGAATATATAGTACATAGTTGAAAAACTTT [XGTACX_site6359] | 8.41 ± 0.33 |
| ATATATATATATATTTGTACAGATTTATATTATAAT [XGTACX_site7612] | 9.96 ± 0.23 |
| ATATATATATATATATGTACATATACACATGTGTGC [XGTACX_site168] | 10.1 ± 0.33 |
| AATATGATATATATATGTACATATATATAATATAAT [XGTACX_site3072] | 8.52 ± 0.41 |
| TATATATATATAAGCACACAAACAAAAAAAATTATA [CACACA_site3897] | 9.74 ± 0.27 |
| ATGATATGGATAAATACACACAATAAAATAATGTCT [CACACA_site6786] | 8.71 ± 0.43 |
| TATAAACCGACGAAAACACACATATGTAAATATATA [CACACA_site491] | 8.94 ± 0.59 |
| TTACATATGGTTAGTAGTACATATATAAATGTAAAT [XGTACX_site7206] | 8.62 ± 0.47 |
| GTAAATATATAAACATGTACATATATAAATATATAA [XGTACX_site7262] | 8.51 ± 0.33 |
